Source: the supplement of paper PMC9262897, “Low-cost anti-mycobacterial drug discovery using engineered E. coli” (Nature Communications, 2022)
Counter-ions that a name gives are not always drawn. ± gives the standard deviation of the averaged measurements.

Key:
Test in all cases: growth (OD600 after 10 h); higher = more growth (less inhibition)
[1] = test system: E. coli TESEC Alr+ wild-type control; settings: compound 0.1 mM; raw OD600 reference: median of DMSO wells 0.241, cell-free background 0.041
Procedure: (§1)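 TESEC Mtb Alr E. coli, or the Alr+ wild-type control, in 384-well plates with Prestwick library compounds at 0.1 mM and 1% DMSO, across arabinose induction levels of 1E3 to 1E7 nM. Growth is read as OD600 after 10 h at 37 °C in triplicate biological replicates.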

[2] = test system: E. coli TESEC Mtb Alr; settings: compound 0.1 mM
Procedure: as §1

[3] = test system: E. coli TESEC Mtb Asd; settings: compound 0.1 mM
Procedure: (§2)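 TESEC E. coli strains in which the native enzyme is deleted and replaced by arabinose-inducible Mtb Asd, DapB, CysH or TrpD, each grown in its selective medium. Strains were screened against the Prestwick library at 0.1 mM and 1% DMSO in 384-well format at low and high arabinose induction. Growth is read as OD600 after 10 h in triplicate.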

[4] = test system: E. coli TESEC Mtb DapB; settings: compound 0.1 mM
Procedure: as §2

[5] = test system: E. coli TESEC Alr+ wild-type control; settings: compound 0.1 mM; raw OD600 reference: median of DMSO wells 0.49, cell-free background 0.052
Procedure: (§3)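 TESEC Mtb Alr E. coli (ΔaraC ΔtolC ΔentC Δalr ΔdadX, arabinose-inducible Mtb Alr) or the Alr+ wild-type control strain, grown in defined M9-fructose medium without D-alanine in 96-well plates with Prestwick library compounds at 0.1 mM and 1% DMSO. Low Alr induction is 0.1 µM arabinose and high induction is 10 mM arabinose.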

[6] = test system: E. coli TESEC Mtb Alr; settings: compound 0.1 mM; remark: listed apart in the source
Procedure: as §3

[7] = arabinose 1000 nM, raw OD600 reference: median of DMSO wells 0.294, cell-free background 0.041
[8] = arabinose 10000 nM, raw OD600 reference: median of DMSO wells 0.264, cell-free background 0.041
[9] = arabinose 100000 nM, raw OD600 reference: median of DMSO wells 0.201, cell-free background 0.041
[10] = arabinose 1000000 nM, raw OD600 reference: median of DMSO wells 0.193, cell-free background 0.041
[11] = arabinose 10000000 nM, raw OD600 reference: median of DMSO wells 0.146, cell-free background 0.041
[12] = arabinose induction (level): High, raw OD600 reference: median of DMSO wells 0.331, cell-free background 0.041
[13] = arabinose induction (level): Low, raw OD600 reference: median of DMSO wells 0.417, cell-free background 0.041
[14] = arabinose induction (level): High, raw OD600 reference: median of DMSO wells […], cell-free background 0.041
[15] = arabinose induction (level): Low, raw OD600 reference: median of DMSO wells 0.227, cell-free background 0.041
[16] = arabinose 100 nM, raw OD600 reference: median of DMSO wells 0.413, cell-free background 0.052
[17] = arabinose 10000000 nM, raw OD600 reference: median of DMSO wells […], cell-free background 0.052

| SMILES | growth [1] | growth [2, 7] | growth [2, 8] | growth [2, 9] | growth [2, 10] | growth [2, 11] | growth [3, 12] | growth [3, 13] | growth [4, 14] | growth [4, 15] | growth [5] | growth [6, 16] | growth [6, 17] |
| --- | --- | --- | --- | --- | --- | --- | --- | --- | --- | --- | --- | --- | --- |
| Clc1ccc(C(c2ccccc2Cl)C(Cl)Cl)cc1 (configuration not stated) [Mitotane] | 0.224 ± 0.0027 | 0.215 ± 0.017 | 0.224 ± 0.01 | 0.183 ± 0.012 | 0.0935 ± 0.018 | 0.133 ± 0.013 | 0.213 ± 0.018 | 0.204 ± 0.018 | 0.208 ± 0.0072 | 0.224 ± 0.033 | 0.403 ± 0.0086 | 0.38 ± 0.011 | 0.0729 ± 0.0022 |
| CC(C)CC(=O)N[C@H](C(=O)N[C@H](C(=O)N[C@@H](CC(C)C)[C@@H](O)CC(=O)N[C@@H](C)C(=O)N[C@@H](CC(C)C)[C@@H](O)CC(=O)O)C(C)C)C(C)C [Pepstatin A] | 0.226 ± 0.0077 | 0.307 ± 0.0049 | 0.271 ± 0.0051 | 0.234 ± 0.043 | 0.202 ± 0.02 | 0.15 ± 0.0034 | 0.419 ± 0.028 | 0.427 ± 0.064 | 0.172 ± 0.0073 | 0.246 ± 0.046 | 0.468 ± 0.053 | 0.412 ± 0.005 | 0.345 ± 0.036 |
| N#Cc1cc(NC(=O)C(=O)O)c(Cl)c(NC(=O)C(=O)O)c1 [Lodoxamide] | 0.264 ± 0.0031 | 0.315 ± 0.006 | 0.2862 ± 0.0018 | 0.173 ± 0.0062 | 0.205 ± 0.013 | 0.134 ± 0.0054 | 0.228 ± 0.029 | 0.366 ± 0.035 | 0.222 ± 0.018 | 0.235 ± 0.03 | 0.579 ± 0.069 | 0.404 ± 0.014 | 0.348 ± 0.024 |
| CC(C)C[C@H](NC(=O)[C@@H](O)[C@H](N)Cc1ccccc1)C(=O)O [Ubenimex] | 0.24 ± 0.011 | 0.28 ± 0.0072 | 0.2345 ± 0.0011 | 0.215 ± 0.028 | 0.185 ± 0.006 | 0.132 ± 0.0031 | 0.395 ± 0.019 | 0.382 ± 0.025 | 0.192 ± 0.017 | 0.229 ± 0.015 | 0.528 ± 0.089 | 0.396 ± 0.011 | 0.323 ± 0.018 |
| CN(C)CCOC(c1ccc(Cl)cc1)c1ccccn1 (configuration not stated) [Carbinoxamine maleate salt] | 0.2081 ± 0.00038 | 0.297 ± 0.017 | 0.265 ± 0.006 | 0.196 ± 0.034 | 0.187 ± 0.018 | 0.13 ± 0.011 | 0.259 ± 0.023 | 0.44 ± 0.01 | 0.193 ± 0.01 | 0.23 ± 0.016 | 0.438 ± 0.022 | 0.393 ± 0.015 | 0.332 ± 0.021 |
| COc1ccc2cc(CCC(C)=O)ccc2c1 [Nabumetone] | 0.168 ± 0.0082 | 0.208 ± 0.028 | 0.2236 ± 0.0013 | 0.152 ± 0.012 | 0.109 ± 0.0058 | 0.14 ± 0.0083 | 0.304 ± 0.073 | 0.247 ± 0.04 | 0.175 ± 0.0022 | 0.187 ± 0.0098 | 0.485 ± 0.0083 | 0.399 ± 0.01 | 0.297 ± 0.017 |
| Cc1c(C)c2c(c(C)c1O)CCC(C)(COc1ccc(CC3SC(=O)NC3=O)cc1)O2 (configuration not stated) [Troglitazone] | 0.0771 ± 0.022 | 0.108 ± 0.06 | 0.0436 ± 0.0028 | 0.16 ± 0.011 | 0.0474 ± 0.003 | 0.104 ± 0.016 | 0.0511 ± 0.00036 | 0.0536 ± 0.0033 | 0.08 ± 0.0038 | 0.126 ± 0.04 | 0.445 ± 0.029 | 0.0885 ± 0.025 | 0.0573 ± 0.00085 |
| CC1Cc2ccccc2N1NC(=O)c1ccc(Cl)c(S(N)(=O)=O)c1 (configuration not stated) [Indapamide] | 0.225 ± 0.0038 | 0.278 ± 0.01 | 0.27 ± 0.011 | 0.191 ± 0.015 | 0.159 ± 0.0057 | 0.15 ± 0.009 | 0.224 ± 0.01 | 0.442 ± 0.03 | 0.208 ± 0.016 | 0.216 ± 0.021 | 0.497 ± 0.015 | 0.425 ± 0.014 | 0.336 ± 0.018 |
| Cc1ncc([N+](=O)[O-])n1CCO [Metronidazole] | 0.244 ± 0.0028 | 0.291 ± 0.014 | 0.264 ± 0.0049 | 0.221 ± 0.036 | 0.177 ± 0.0036 | 0.144 ± 0.0031 | 0.378 ± 0.03 | 0.378 ± 0.013 | 0.202 ± 0.015 | 0.264 ± 0.052 | 0.426 ± 0.033 | 0.394 ± 0.021 | 0.347 ± 0.038 |
| Cc1c(Nc2ncccc2C(=O)O)cccc1C(F)(F)F [Flunixin meglumine] | 0.146 ± 0.0033 | 0.084 ± 0.007 | 0.0857 ± 0.0019 | 0.163 ± 0.005 | 0.082 ± 0.0026 | 0.127 ± 0.0028 | 0.157 ± 0.0086 | 0.125 ± 0.0096 | 0.178 ± 0.0075 | 0.187 ± 0.01 | 0.373 ± 0.034 | 0.277 ± 0.026 | 0.146 ± 0.021 |
| CN[C@H]1CC[C@@H](c2ccc(Cl)c(Cl)c2)c2ccccc21 [Sertraline] | 0.0407 ± 0.00036 | 0.0417 ± 0.0013 | 0.0403 ± 0.0019 | 0.0432 ± 0.0016 | 0.0393 ± 0.0007 | 0.0414 ± 0.00047 | 0.0545 ± 0.0057 | 0.0508 ± 0.0037 | 0.0504 ± 0.00093 | 0.0522 ± 0.0014 | 0.0502 ± 0.00068 | 0.392 ± 0.036 | 0.0517 ± 0.00092 |
| N=C(N)NCc1cccc(I)c1 [Iobenguane sulfate] | 0.231 ± 0.005 | 0.289 ± 0.0045 | 0.267 ± 0.0098 | 0.238 ± 0.029 | 0.202 ± 0.012 | 0.149 ± 0.011 | 0.29 ± 0.018 | 0.425 ± 0.056 | 0.188 ± 0.0051 | 0.265 ± 0.04 | 0.488 ± 0.019 | 0.409 ± 0.016 | 0.384 ± 0.013 |
| CCCOc1ccc2[nH]c(NC(=O)OC)nc2c1 [Oxibendazol] | 0.264 ± 0.025 | 0.309 ± 0.021 | 0.269 ± 0.0059 | 0.213 ± 0.028 | 0.183 ± 0.0022 | 0.151 ± 0.0057 | 0.353 ± 0.1 | 0.425 ± 0.048 | 0.191 ± 0.013 | 0.219 ± 0.027 | 0.518 ± 0.085 | 0.409 ± 0.0096 | 0.345 ± 0.039 |
| O=C(O)Cc1ccccc1Nc1c(Cl)cccc1Cl [Diclofenac sodium] | 0.1279 ± 0.00065 | 0.137 ± 0.0017 | 0.132 ± 0.0064 | 0.149 ± 0.006 | 0.103 ± 0.004 | 0.131 ± 0.0017 | 0.172 ± 0.014 | 0.179 ± 0.01 | 0.166 ± 0.0086 | 0.172 ± 0.014 | 0.436 ± 0.0056 | 0.329 ± 0.037 | 0.214 ± 0.015 |
